Eight compounds from PubChem BioAssay (NCI) can be followed below.

Molecules are shown by their SMILES. Compounds without any hit were thinned out: in the full panel of roughly 83,000, 20% have a hit.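 Each cell line was grown in a 96-well plate and treated with one concentration of compound for 48 hours. Values below 10 were considered active.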 Values without a mark were called inactive. The source made the active and inactive calls.

Common to all, as to assay: NCI-60 one-dose screen, 48 h (100 = growth as untreated, 0 = no growth, -100 = all killed)
What all share (conditions): 10 µM unless noted

In assay [1] the test system is DU-145 prostate.
The subject of assay [2] is K-562 leukemia.
The test system of assay [3] is MALME-3M melanoma.
For assay [4], the system named is MDA-MB-231 breast.
The test system of assay [5] is RXF 393 renal.
For assay [6], the system named is SF-268 CNS.
Assay [7] concerns SF-295 CNS.
Assay [8] concerns SF-539 CNS.
Assay [9] relates to UACC-257 melanoma.
Assay [10] relates to M14 melanoma.
Assay [11] has as its system HCT-15 colon.
For assay [12], the system named is HT29 colon.
The subject of assay [13] is SNB-75 CNS.
Assay [14] concerns SNB-19 CNS.
Assay [15] deals with U251 CNS.
In assay [16] the test system is SK-MEL-5 melanoma.
Assay [17] deals with UACC-62 melanoma.
The test system of assay [18] is LOX IMVI melanoma.
The subject of assay [19] is SK-MEL-28 melanoma.
Assay [20] deals with PC-3 prostate.

Turning to `COc1ccc(Nc2ncnc3c2sc2nc(C)cc(C)c23)cc1`, the growth in assay [1] is 102%; in [2] it was 101%; in assay [3] it was 94.5%; in assay [4], 102%; in [5], 104%; in assay [6], 94.3%. For the same compound, the growth in [7] was 112%; in assay [8] it was 94.6%; in [9], 93.2%; in assay [10] it was 102%; in assay [11], 96%; in assay [12], 105%. Also, the growth was 74.4% in [13]; 99.2% in [14]; 103% in assay [15]; 99.8% in assay [16]; 100% in assay [17]; 96.7% in assay [18]. The growth in assay [19] was 105%.
Regarding `CC(=O)N1N=C(c2ccc(C)cc2)CC1c1cn(-c2ccccc2)nc1-c1cccc(Nc2ccnc3cc(Cl)ccc23)c1` (configuration not stated), the growth is 34.3% in assay [1]; 15.1% in assay [2]; -2.79% (active) in assay [3]; 58.9% in assay [4]; 67.8% in assay [5]; 73.7% in assay [6]. Moreover, the growth in [7] is 109%; in assay [8], 99.4%; in [9], 106%; in assay [10], 87.3%; in assay [11], 62.2%; in assay [12], 47.7%. Besides, the growth is 102% in [13]; 83.4% in assay [14]; 14.9% in [15]; 73.8% in assay [16]; 82.2% in assay [17]; 10.4% in assay [18]. Besides, in assay [19], the growth is 51.9%.
As for `COc1cc2c(cc1C)NC(=O)/C2=C\c1c[nH]c2ccccc12`, the growth in assay [1] was 78.6%; in assay [2] it was 40.6%; in assay [3], 75.9%; in [4] it was 60.8%; in assay [5], 47%; in assay [6], 81.6%. The growth in assay [7] is 26.4%; in [8], 69.7%; in assay [9], 90%; in assay [10] it was 80.9%; in assay [11], 58.4%; in assay [12] it was 35.4%. Also, the growth in [13] was 37.9%; in assay [15], 61.5%; in assay [20], 53.3%; in [16], 73.8%; in assay [17] it was 77.9%; in assay [18] it was 44.9%.
For `FC(F)(F)c1ccc(/C=N/Nc2nnc3n2N=C(c2ccc(Cl)cc2)CS3)cc1`, the growth in [1] is 53.7%; in assay [2], 80.9%; in assay [3], 16.3%; in [4] it was 56.2%; in assay [5], 3.04% (active); in assay [6], 36.8%. Also, the growth is 47.6% in [7]; 54.8% in assay [8]; 46.9% in [9]; 74.4% in [10]; 79.9% in assay [11]; 70.1% in [12]. Further, the growth was -24.9% (active) in assay [13]; 20.3% in [14]; 60.4% in [15]; 76.4% in [16]; 55.1% in assay [17]; 82.8% in assay [18].
Take `CC(=O)OC1Oc2ccccc2-c2oc3nc(=N)n(C)c-3cc21` (configuration not stated): the growth in assay [1] is 191%; in assay [2], 94.9%; in assay [3], 119%; in assay [4], 112%; in [5] it was 144%; in assay [6], 251%. For the same compound, the growth in assay [7] is 125%; in [8], 102%; in assay [9] it was 113%; in assay [10], 98.7%; in assay [11] it was 104%; in assay [12], 109%. For the same compound, the growth in assay [13] was 112%; in assay [14], 106%; in assay [15], 113%; in assay [16], 108%; in [17], 106%; in assay [18], 103%. Also, the growth in assay [19] was 122%.
As for `COc1cccc(OCC(O)CN2CCN(c3ccccc3)CC2)c1` (configuration not stated), the growth in [1] was 116%; in [2] it was 92.4%; in assay [3], 145%; in [4], 108%; in [5], 163%; in assay [6], 106%. Further, the growth in [7] was 113%; in assay [8], 100%; in assay [9] it was 134%; in assay [10] it was 104%; in [11] it was 117%; in assay [12], 103%. Besides, the growth in [13] was 96.5%; in [15], 108%; in assay [16] it was 108%; in assay [17] it was 94.3%; in [18], 104%; in assay [19], 81.4%.
As for `COc1cc2nccc(Oc3ccc(NC(=O)C4(C(=O)Nc5c(F)cc(F)cc5F)CC4)cc3)c2cc1Oc1ccc(N)cn1`, the growth in assay [1] was 80.7%; in assay [2], 7.69% (active); in assay [3], 59%; in [4] it was 65.9%; in assay [5], 65.8%; in [6], 55.5%. Besides, the growth in assay [7] was 30.6%; in [8], 21.2%; in assay [9], 53.8%; in assay [10], 56.9%; in assay [11], 45.5%; in assay [12], 34.8%. Moreover, the growth was 21.7% in [13]; 78.7% in [14]; 67.3% in assay [15]; 29% in [16]; 24.4% in assay [17]; 49.4% in assay [18].
Consider `O=C(/C=C/c1cccc([N+](=O)[O-])c1)c1ccc(Nc2nc(N3CCCCC3)nc(N3CCCCC3)n2)cc1`, for which the growth in [1] is 98.7%; in [2], 97.7%; in assay [3], 118%; in [4], 103%; in assay [5] it was 100%; in assay [6], 97.5%. Also, the growth in [7] is 93.2%; in [8], 99.6%; in assay [9], 97.4%; in [10], 98%; in [11], 87.6%; in assay [12], 88.6%. Moreover, the growth in [13] is 101%; in [15] it was 95.2%; in assay [20] it was 89.3%; in assay [16] it was 97.6%; in assay [17], 91%; in assay [18], 92.9%.
